# Bioassay records as filed in PubChem.
# VACV Venus inh = qHTS for Stage-Specific Inhibitors of Vaccinia Orthopoxvirus: Venus Reporter Primary qHTS; Vaccinia virus Venus reporter expression, fluorescence; Potency, µM (titrated, usually from 36.5 µM), actives largely listed as inhibitors; hit rate 0.46% among 330,000; AID 720580, 2013; calls by dose curve; tested in A549 cells; further: nearly all actives have a fitted effect of over 30% in size
# FMDV antiviral = High Throughput Screening for Foot and Mouth Disease Virus Antivirals; Potency, µM (series often up to 57.9 µM), actives largely listed as inhibitors; AID 1159524, 2015; hit rate 1.2% among 410,000; FMDV antiviral cell-based qHTS; calls by dose curve; tested in HEK293T cells; further: read-out not given here; nearly all actives have a fitted effect of over 45% in size
# HCV inh = qHTS Assay for Inhibitors of Hepatitis C Virus (HCV). Huh7.5.1 HCVcc-Cre infection, luciferase reporter, 44 h. Potency, µM (series often up to 41.8 µM), hits mostly inhibitors. hit rate 3.4% among 340,000. AID 651820, 2012; active means well fitted inhibition curve with a large enough effect; inconclusive means small, poorly fitted or top-dose-only effect, or another doubt; inactive means no such curve, though single readings can be large or run the other way
#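 Reporter virus HCVcc-Cre (~0.5 moi) infects cells exposed to compound; seeding density 1,000 cells/well with 4 h settling beforehand. Luminescence, 15 sec read, taken 44 h post-infection following a 15 min RT substrate incubation.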
# VACV mCherry inh = qHTS for Stage-Specific Inhibitors of Vaccinia Orthopoxvirus: mCherry Reporter Primary qHTS | Vaccinia virus mCherry reporter infection, fluorescence | AID 720579, 2013 | Potency, µM (titrated, usually from 36.5 µM), hits mostly inhibitors | hit rate 0.63% among 310,000; calls by dose curve; tested in A549 cells; further: nearly all actives have a fitted effect of over 35% in size
# HCMV inh = qHTS Assay for inhibitors of the human cytomegalovirus (HCMV) | HFF cells, HCMV-luciferase reporter, 72 h; hits give low values | hit rate 4.5% among 410,000 | activity change, negative = inhibition, % at 57.5 µM; in the data active means activity change below about -60%; inconclusive means no clear call, values can overlap the other calls; inactive means above about -39%
#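 HFF cells seeded 16 h at 37C, treated with compounds, infected with luciferase-reporter HCMV at MOI 1 PFU/cell; luciferase read at 72 h post infection, normalized to buffer-only and Salinomycin controls.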
# Numbers stand for hits; 0 = inactive; ? = inconclusive; - = no result shown; + = active, no number; [ ] = dose if it differs, or a comment. Sampled rows, rich in hits. Any-hit rate of the full collection: about 7.3%.
SMILES,VACV Venus inh,FMDV antiviral,HCV inh,VACV mCherry inh,HCMV inh
CN(C)CCNc1nc(-c2ccco2)c2c(c1C#N)CC(C)(C)OC2,-,0,?,-,-100
Cc1cc(C(=O)Nc2ccccc2-c2nc(CNC(=O)c3ccc(F)cc3F)c(C)o2)c(C)o1,0,0,-,0,-
O=C(Nc1ccc2nc(-c3cccs3)[nH]c2c1)c1cccs1,0,0,12.6µM,0,?
CC1(C(=O)NS(=O)(=O)c2cccc(Cl)c2)CCN1C(=O)C/C=C/c1ccccc1 (configuration not stated),0,0,-,0,0
CCCCNC(=O)CCn1c(=O)c2ccccc2n(Cc2ccccc2C#N)c1=O,0,0,-,0,0
Cc1ccc(C#N)c(SCc2cc3c(cc2Cl)OCO3)n1,-,0,0,-,0
c1ccc(C2[C@H]3CN(Cc4cccnc4)[C@H](c4ccccc4)C34CC2(c2ccccc2)C4)cc1 (some centres not stated),0,?,0,0,0
CCNC(=S)N/N=C/c1cc(C)ccc1C,0,0,?,0,0
O=C(CSc1nnc(-c2c[nH]c3ccccc23)o1)N1CCCCC1,0,-,0,0,0
C/C=C1\COC(C(=O)NCc2ccccc2)(C(F)(F)F)C=C1C=C(C)C (configuration not stated),0,0,0,0,0
CC12C(=O)N(c3ccc(C(=O)N4CCOCC4)cc3)C(=O)C1C1c3ccccc3C2c2ccccc21 (configuration not stated),-,-,0,-,-101
C=C1C=C(C)n2ncc(C(=O)Nc3ccccc3C(=O)OC)c2N1,0,-,-,0,-
O=C(COc1ccc(Cl)cc1Cl)NNC(=S)Nc1ccc(F)cc1,-,0,0,-,-103.3
COc1cccc(CCNC(=O)c2c(O)nc3ccccn3c2=O)c1,0,0,-,0,?
CC(C)[C@H](NC(=O)c1ccc(Br)cc1)C(=O)NC1CCCCC1,-,0,0,-,0
O=C(CNC(=O)c1ccc2c(c1)OCO2)N/N=C/c1cc(Br)ccc1O,?,0,?,1.6µM,0
COc1ccc(C(=O)/C=C/C(=O)N(CC(=O)NC2CCCCC2)CC2CCCO2)c(O)c1 (configuration not stated),-,7.9µM,?,-,0
CNCC(N)C(=O)O (configuration not stated),-,0,-,-,-
C#CCn1c(=NC(=O)c2ccc(S(=O)(=O)N3CCc4ccccc4C3)cc2)sc2cc(S(N)(=O)=O)ccc21,7.9µM,0,0,6.3µM,-
O=C(CSc1nc2ccccc2n1-c1ccccc1)Nc1ncc(Cl)cc1Cl,0,0,?,6.3µM,?
CCCC(=O)N(C1CC(C)C(C#N)(C#N)C1(C#N)C#N)N(C)C (configuration not stated),0,16µM,?,0,-90
C[n+]1c(/C=C/c2ccc3c(c2)OCO3)ccc2ccccc21,0,0,0,0,-66
Cc1cccc(C)c1NC(=O)C(c1ccccc1OC(F)(F)F)N1CCN(C)CC1 (configuration not stated),?,0,-,0,-62
CCOc1ccc(NC(=O)N2CC=C(c3c[nH]c4ccccc34)CC2)cc1,0,0,-,0,0
CCOC(=O)COc1ccc2c(C#N)c3ccccn3c2c1,-,0,0,-,0
SMILES,VACV Venus inh,FMDV antiviral,HCV inh,VACV mCherry inh,HCMV inh
Cn1cnc([N+](=O)[O-])c1Sc1ccc([N+](=O)[O-])cc1,0,22.4µM,0,0,0
Cc1ccc(Cl)cc1NC(=S)N(CCCN1CCOCC1)Cc1ccccn1,0,0,0,0,0
NC(=O)CC[C@H](NC(=O)c1ccc(F)cc1)C(=O)N1CCN(Cc2ccc3c(c2)OCO3)CC1,0,0,0,0,-70
O=C(NCc1ccccc1Cl)C1CCC(CNc2nc(=S)[nH]c3ccccc23)CC1 (configuration not stated),0,0,0,0,0
CS(=O)(=O)N1CCN(c2ccc(NC(=S)NC(=O)c3ccc4c(c3)OCO4)cc2)CC1,0,0,10µM,0,0
OC(c1ccc(-c2ccccc2)cc1)c1ncc(-c2ccc(F)cc2)[nH]1 (configuration not stated),0,0,-,0,0
CC(C)CN1CCCC2(CCN(C(=O)c3cccc(F)c3)CC2)C1,-,0,-,-,-
O=C(CCCN1C(=O)/C(=C/c2cccc(Br)c2)SC1=S)NCCCN1CCOCC1,0,0,0,0,-90
Cc1ccc(-n2ncc(C(=O)N3CCN(c4ccccc4F)CC3)c2C2CCN(C(=O)OC(C)(C)C)CC2)cc1C,0,0,-,0,+
CN(C)Cc1csc(NC(=O)Nc2ccccc2Oc2ccccc2)n1,0,0,-,0,-75
COc1ccc(OC)c(NC(=O)CSc2nc(C)cs2)c1,0,-,25µM,0,0
N#Cc1c(Nc2ccccc2)sc(C(=O)c2ccccc2)c1N,0,0,?,-,0
CC1(C)CC[C@]2(C(=O)n3ccnc3)CC[C@]3(C)[C@H](C(=O)C=C4[C@@]5(C)C=C(C#N)C(=O)C(C)(C)[C@@H]5CC[C@]43C)[C@@H]2C1,0,1.4µM,?,0,-101
Cc1nc(Nc2ccc(Cl)cc2Cl)sc1C(=O)Nc1ccccc1,0,0,10µM,0,0
C(=N\Nc1nc(-c2ccccc2)cs1)/c1cccnc1,-,0,?,-,0
c1ccc(C2[C@H]3CN(Cc4cccnc4)[C@H](c4ccccc4)C34CC2(c2cccnc2)C4)cc1 (some centres not stated),?,0,0[8.37 µM],0,-64.6
COc1ccc(CCNc2oc(-c3ccc(C)cc3)nc2C#N)cc1OC,-,0,?,-,0
O=C(c1ccc(COc2ccc(Cl)cc2)o1)N1N=C(C(F)F)CC1(O)C(F)F (configuration not stated),?,?,?,0,-70
CC1=C2CCC[C@]3(C)CCOC23C=CC1=O (some centres not stated),-,-,-,-,0
CC(C)(C)c1cc(/C=C2\NC(=O)NC2=O)cc(C(C)(C)C)c1O,-,0,?,-,-82.8
O=C(NN=Cc1ccccc1Cl)C(=O)Nc1cccc(C(F)(F)F)c1,-,-,-,-,0
